Records with an inconclusive call do not appear. A number with no mark means an inactive call. Calls of active or inactive are those of the source. Calls follow the shape of the dose curve; as a rule, active = well fitted curve in the direction sought with a large enough effect; inconclusive = small, poorly fitted or top-dose-only effect, or another doubt; inactive = no such curve, though single readings can be large; an effect the other way counts as inactive or inconclusive.
Key:
C33A = assay: Primary qHTS to identify gynecologic anti-cancer compounds using libraries of approved drugs and bioactive compounds (AID 1345084); details: Gynecologic cancer cell panel viability, ATPlite luminescence, 48 h; series mostly up to 57.5 µM; also: nearly all actives have a fitted effect of over 55% in size; as to activity change, negative = cytotoxicity: % is scaled to controls: 0 for no effect and ±100 for the full control effect
Summary of the method: (§1)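 Cytotoxicity screen measuring ATP content by luciferase luminescence. Each compound is applied at five concentrations for 48 h at 37 C with 5% CO2.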

CAOV3 = assay: as above; details: Gynecologic cancer cell panel viability, ATPlite luminescence, 48 h; series mostly up to 57.5 µM
Summary of the method: as §1

CASKI = assay: as above; details: Gynecologic cancer cell panel viability, ATPlite luminescence, 48 h; series mostly up to 57.5 µM
Summary of the method: as §1

Es-2 = assay: as above; details: Gynecologic cancer cell panel viability, ATPlite luminescence, 48 h; series mostly up to 57.5 µM
Summary of the method: as §1

Hek293T = assay: as above; details: Gynecologic cancer cell panel viability, ATPlite luminescence, 48 h, control line for the selectivity index; series mostly up to 57.5 µM
Summary of the method: as §1

JEG-3 = assay: as above; details: Gynecologic cancer cell panel viability, ATPlite luminescence, 48 h; series mostly up to 57.5 µM
Summary of the method: as §1

OV90 = assay: as above; details: Gynecologic cancer cell panel viability, ATPlite luminescence, 48 h; series mostly up to 57.5 µM
Summary of the method: as §1

PA-1 = assay: as above; details: Gynecologic cancer cell panel viability, ATPlite luminescence, 48 h; series mostly up to 57.5 µM
Summary of the method: as §1

SKOV3 = assay: as above; details: Gynecologic cancer cell panel viability, ATPlite luminescence, 48 h; series mostly up to 57.5 µM
Summary of the method: as §1

Tov112D = assay: as above; details: Gynecologic cancer cell panel viability, ATPlite luminescence, 48 h; series mostly up to 57.5 µM
Summary of the method: as §1

HeLa = assay: as above; details: Gynecologic cancer cell panel viability, ATPlite luminescence, 48 h; series mostly up to 57.5 µM
Summary of the method: as §1

Tov-21-G = assay: as above; details: Gynecologic cancer cell panel viability, ATPlite luminescence, 48 h; series mostly up to 57.5 µM
Summary of the method: as §1

[1] = Drug repurposing screens with cells derived from glioblastoma tumor samples (AID 1345199); details: GBM patient neurospheres viability, ATP luminescence, 48 h; also: nearly all actives have a fitted effect of over 40% in size; as to activity, negative = cell killing: % is scaled to controls: 0 for no effect and ±100 for the full control effect
Summary of the method: (§2)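 Primary testing used CD133+ neurospheres from four GBM patients, seven concentrations, 48 h exposure and ATP-based viability; confirmation added three slower-growing patient lines.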

astro = assay: as above; details: viability, ATP luminescence, 48 h; series mostly up to 91.6 µM
Summary of the method: as §2

[2] = qHTS assay to identify inhibitors of the type 1 interferon - major histocompatibility complex class I in skeletal muscle: Counter screen cell viability and HiBit confirmation (AID 1347412); details: iHSKM muscle cells + IFN-b, HiBiT or CellTiter-Glo, 24 h; HiBiT; also: nearly all actives have a fitted effect of over 60% in size
Summary of the method: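 Myoblasts (C25cl48, HLA-B HiBiT) seeded in medium without dexamethasone, IFN-b 4 ng/ml added except unstimulated columns; 1 hr later compounds pinned (12-pt 1:3, top 46 uM final). Incubated 24 hrs, lysed 10 min, luminescence measured.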
Potency is read from the fitted curve at half-maximal effect.

Compound: CNC(=O)c1ccccc1Nc1cc(Nc2ccc(N3CCOCC3)cc2OC)ncc1C(F)(F)F
- Potency (C33A): inactive
- Potency (CAOV3): inactive
- Potency (CASKI): inactive
- Potency (Es-2): inactive
- Potency (Hek293T): inactive
- Potency (JEG-3): inactive
- Potency (OV90): inactive
- Potency (PA-1): 15.8 µM (active)
- Potency (SKOV3): inactive
- Potency (Tov112D): inactive

Compound: COC(=O)Cc1cc2c(c([N+](=O)[O-])c1)N(C(=O)CC[C@H](N)C(=O)O)CC2
- Potency (C33A): inactive
- Potency (CAOV3): inactive
- Potency (Es-2): inactive
- Potency (HeLa): inactive
- Potency (Hek293T): inactive
- Potency (JEG-3): inactive
- Potency (OV90): inactive
- Potency (PA-1): inactive
- Potency (SKOV3): inactive
- Potency (Tov-21-G): inactive
- Potency (Tov112D): inactive

Compound: COc1cc2nc(N3CCC(N4CCCCC4)CC3)nc(NC3CCCCCC3)c2cc1OC
- Potency (C33A): 25.1 µM (active)
- Potency (CAOV3): 7.08 µM (active)
- Potency (OV90): 22.4 µM (active)
- Potency (SKOV3): 22.4 µM (active)

Compound: CC(=O)O[C@H]1C(=O)[C@@]2(C)[C@H]([C@H](OC(=O)c3ccccc3)[C@]3(O)C[C@H](OC(=O)[C@H](O)[C@@H](NC(=O)c4ccccc4)c4ccccc4)C(C)=C1C3(C)C)[C@]1(OC(C)=O)CO[C@@H]1C[C@@H]2O
- activity change, negative = cytotoxicity (C33A): -4.13% [at 11.6 µM]
- activity change, negative = cytotoxicity (CAOV3): -17.1% [at 11.6 µM]
- Potency (Es-2): 0.126 µM (active)
- Potency (HeLa): 0.0316 µM (active)
- activity change, negative = cytotoxicity (OV90): -15.2% [at 11.6 µM]
- activity change, negative = cytotoxicity (SKOV3): 0% [at 11.6 µM]
- activity, negative = cell killing ([1]; at 45.9 µM (top of the series), tumour line B): -12.5%
- Potency ([1]; tumour line A): 31.6 µM (active)
- Potency ([1]; tumour line D): 0.1 µM (active)
- Potency (astro): 39.8 µM (active)

Compound: Cc1ccc(S(=O)(=O)c2ccc([N+](=O)[O-])o2)cc1
- Potency (C33A): 11.2 µM (active)
- Potency (CAOV3): 11.2 µM (active)
- Potency (Es-2): 8.91 µM (active)
- Potency (Hek293T): 8.91 µM (active)
- Potency (PA-1): 14.1 µM (active)
- Potency (SKOV3): 25.1 µM (active)
- Potency (Tov-21-G): 7.94 µM (active)

Compound: CC1(C)CC(NC(=O)C(=O)Nc2ccc(Br)cc2)CC(C)(C)N1
- Potency (C33A): inactive
- Potency (CAOV3): inactive
- Potency (HeLa): 14.1 µM (active)
- Potency (JEG-3): inactive
- Potency (OV90): inactive

Compound: COC(C(=O)N1Cc2[nH]nc(NC(=O)c3ccc(N4CCN(C)CC4)cc3)c2C1)c1ccccc1 (stereo not drawn)
- Potency (C33A): inactive
- Potency (CAOV3): 1.41 µM (active)
- Potency (Es-2): inactive
- Potency (JEG-3): inactive
- Potency (PA-1): 7.94 µM (active)
- Potency (SKOV3): 17.8 µM (active)
- Potency (Tov-21-G): 12.6 µM (active)

Compound: CC(C)c1cccc2c(-c3ccccc3)cc(-c3ccc(-c4ccc(C(=O)O)cc4)[nH]3)nc12
- Potency (C33A): inactive
- Potency (CAOV3): inactive
- Potency (Es-2): inactive
- Potency (HeLa): inactive
- Potency (Hek293T): inactive
- Potency (JEG-3): inactive
- Potency (OV90): inactive
- Potency (PA-1): inactive
- Potency (SKOV3): inactive

Compound: CC(=O)N[C@H]1[C@H](O[C@H]2CC[C@@]3(C)C(CC[C@]4(C)C3CC=C3C5CC(C)(C)CC[C@]5(C(=O)O)[C@H](O)C[C@]34C)C2(C)C)O[C@H](CO[C@@H]2OC[C@H](O)[C@H](O)[C@H]2O[C@@H]2OC[C@@H](O)[C@H](O)[C@H]2O)[C@@H](O)[C@@H]1O (stereo partly drawn)
- activity change, negative = cytotoxicity (C33A): -5.03% [at 11.6 µM]
- activity change, negative = cytotoxicity (CASKI): -1.03% [at 11.6 µM]
- activity change, negative = cytotoxicity (Es-2): -1.64% [at 11.6 µM]
- activity change, negative = cytotoxicity (HeLa): -4.4% [at 11.6 µM]
- activity change, negative = cytotoxicity (Hek293T): 3.72% [at 11.6 µM]
- activity change, negative = cytotoxicity (JEG-3): 4.23% [at 11.6 µM]
- activity change, negative = cytotoxicity (OV90): 9.62% [at 11.6 µM]
- activity change, negative = cytotoxicity (PA-1): 3.95% [at 11.6 µM]
- activity change, negative = cytotoxicity (SKOV3): 10.7% [at 11.6 µM]
- activity change, negative = cytotoxicity (Tov-21-G): -0.0551% [at 11.6 µM]
- activity change, negative = cytotoxicity (Tov112D): -18.9% [at 11.6 µM]

Compound: Cc1nc(NC(=O)N2CCCC2C(N)=O)sc1-c1csc(C(C)(C)C)n1 (stereo not drawn)
- Potency (C33A): inactive
- Potency (CAOV3): inactive
- Potency (Es-2): inactive
- Potency (Hek293T): inactive
- Potency (JEG-3): inactive
- Potency (OV90): inactive
- Potency (SKOV3): 3.16 µM (active)
- Potency (Tov-21-G): inactive
- Potency (Tov112D): inactive

Compound: NC(=O)c1cnc(NCCc2ccc(O)c(Cl)c2)nc1NCc1ccccc1
- Potency (C33A): inactive
- Potency (CAOV3): inactive
- Potency (Es-2): 15.8 µM (active)
- Potency (HeLa): 25.1 µM (active)
- Potency (Hek293T): 20 µM (active)
- Potency (JEG-3): inactive
- Potency (OV90): inactive
- Potency (PA-1): 10 µM (active)
- Potency (Tov-21-G): 7.94 µM (active)
- Potency (Tov112D): 12.6 µM (active)

Compound: Cc1c(CN2CCN(C(=O)C(C)O)CC2)sc2c(N3CCOCC3)nc(-c3cnc(N)nc3)nc12 (stereo not drawn)
- Potency (C33A): 2 µM (active)
- Potency (CAOV3): 1.41 µM (active)
- Potency (CASKI): 1.26 µM (active)
- Potency (Hek293T): 0.891 µM (active)
- Potency (OV90): 1.78 µM (active)
- Potency (SKOV3): 1 µM (active)
- Potency (Tov-21-G): 2.24 µM (active)

Compound: CNCc1ccc(-c2cc(-c3nc(-c4ccc(S(=O)(=O)C(C)C)cc4)cnc3N)on2)cc1
- Potency (C33A): inactive
- Potency (CAOV3): 14.1 µM (active)
- Potency (Es-2): 8.91 µM (active)
- Potency (JEG-3): inactive
- Potency (PA-1): 11.2 µM (active)
- Potency (SKOV3): 3.16 µM (active)
- Potency (Tov-21-G): 1.58 µM (active)

Compound: CC(C)Oc1ccc(C(=O)NC(CNC(=O)CN(C)C)Cc2ccc(-c3cn4cccc(C(C)O)c4n3)cc2)cc1Cl (stereo not drawn)
- Potency (C33A): inactive
- Potency (CAOV3): inactive
- Potency (HeLa): 0.251 µM (active)
- Potency (JEG-3): inactive
- Potency (OV90): inactive
- Potency (PA-1): 0.316 µM (active)
- Potency (SKOV3): inactive
- Potency (Tov112D): 0.316 µM (active)

Compound: CC1=C(CO)C(=O)O[C@@H]([C@@H](C)[C@H]2CC[C@H]3[C@@H]4C[C@H]5O[C@]56[C@@H](O)C=CC(=O)[C@]6(C)[C@H]4CC[C@]23C)C1
- Potency (C33A): 4.47 µM (active)
- Potency (CAOV3): 8.91 µM (active)
- Potency (Es-2): 11.2 µM (active)
- Potency (Hek293T): 11.2 µM (active)
- Potency (SKOV3): 8.91 µM (active)
- Potency (Tov-21-G): 7.08 µM (active)
- Potency (Tov112D): 10 µM (active)
- Potency [2]: 0.883 µM (active)

Compound: Cc1cc(C(=O)N2Cc3cnn(C)c3Nc3ccccc32)ccc1CNC(=O)N1CCC[C@H]1C(=S)N1CCCN(C)CC1
- Potency (C33A): inactive
- Potency (CAOV3): inactive
- Potency (Es-2): inactive
- Potency (HeLa): inactive
- Potency (Hek293T): inactive
- Potency (JEG-3): inactive
- Potency (OV90): inactive
- Potency (PA-1): inactive
- Potency (Tov-21-G): inactive
- Potency (Tov112D): inactive

Source: PubChem BioAssay (NCATS)
